Screening data (PubChem)
The list is not random: actives were taken first. Their share in the collection is about 3.6%.
S16 F2sN tox: cytotoxicity in S16 Pmp22-F2sN Schwann cells. S16 Pmp22-F2sN Schwann cells viability, CellTiter-Glo, 24 h. Potency, µM (highest dose often 57.5 µM), most hits filed as cytotoxic. 0.48% of 43,000 active; note: nearly all actives have a fitted effect of over 65% in size
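Rat S16 Schwann reporter line, 24 h treatment with library compounds delivered at 23 nL per well. Cell viability by CellTiter-Glo luminescence.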
PMP22 txn prim: PMP22 gene transcription modulation; S16 Pmp22-F2sN Schwann cells (luciferase reporters placed in the Pmp22 gene), FLuc/NLuc coincidence luminescence, 24 h; Potency, µM (doses to about 57.5 µM), hits mostly inhibitors; 2% of 43,000 active; active = clear falling dose curves in both reporters; inconclusive = both reporters move, but less clearly or upward; inactive = either reporter flat; the % is the NLuc reporter signal
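S16 Schwann cells carrying FLuc/NLuc coincidence reporter in the Pmp22 3' UTR treated with compound 24 h at 37C; FLuc then NLuc luminescence read sequentially by dual-luciferase reagents.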
HTT promoter inh: inhibitors of huntingtin promoter activity; HEK293 HTT promoter firefly luciferase reporter, 24 h; Potency, µM (doses to about 57.5 µM), most hits filed as inhibitors; 0.93% of 48,000 active; note: nearly all actives have a fitted effect of over 50% in size
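Quantitative HTS used concentration series of up to 57.5 uM final on HEK293 luciferase reporter cells, 24 h at 37 degrees C. Readout was Dual-Glo firefly luminescence.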
HTT-AS act: activates huntingtin-antisense promoter activity; 0.24% of 48,000 active; HEK293 HTT-AS promoter firefly luciferase reporter, 24 h; response scale: percent change from vehicle, -100% = no light; Potency, µM (titrated, usually from 57.5 µM), usual class: activators; note: nearly all actives have a fitted effect of over 55% in size
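Firefly luciferase readout (Dual-Glo, 10 min RT) after 24 h, 37 °C compound exposure (final up to 57.5 uM) of HEK293 reporter cells cultured 24 h beforehand; PTC124 at 50 uM final as control inhibitor; activity scaled vehicle 0%, zero RLU -100%.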
pS6 MEF inh: mTORC1 pathway inhibition measured by phospho-rpS6; Tsc2-/- p53-/- MEF, phospho-rpS6 immunofluorescence/PI, 24 h; Potency, µM (doses to about 38.3 µM), actives largely listed as inhibitors; 0.78% of 44,000 active; note: nearly all actives have a fitted effect of over 50% in size
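Read-out: phospho-S6 Alexa-488 intensity over PI intensity per well, scored as % active cells using thresholds from rapamycin (7.5 nM) and DMSO controls. Tsc2-/-, p53-/- MEFs exposed to compound for 24 h; PI cell count recorded as viability.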
Large screens that a line does not name were inactive. Unless noted, calls come from the whole dose curve; as a rule, active = well fitted curve in the direction sought with a large enough effect; inconclusive = small, poorly fitted or top-dose-only effect, or another doubt; inactive = no such curve, though single readings can be large; an effect the other way counts as inactive or inconclusive.

COc1cc(OC)cc(-c2cc3nc(C)c(CCC(=O)Nc4ccc(F)c(Cl)c4)c(C)n3n2)c1	HTT promoter inh 1.58µM
COc1ccc(OC)c(CC2C(=O)Nc3ccc(Br)cc32)c1 (stereo not drawn)	PMP22 txn prim inconclusive, HTT promoter inh 20µM
CCOC(=O)c1cc(-c2ccccc2)n(CCC(=O)Nc2cc(C)cc(C)c2)c1C	HTT promoter inh inconclusive
CS(=O)(=O)N1CCc2cc(C(=O)NCCc3ccccc3)ccc21	HTT-AS act 3.2µM
CCOc1ccccc1NC(=O)c1c(NCc2sccc2C)sc2c1CCC(C)C2 (stereo not drawn)	PMP22 txn prim inconclusive, pS6 MEF inh 15µM
Cc1ccc(NS(=O)(=O)c2ccc3[nH]c4c(c3c2)CCCCCC4)cc1C	PMP22 txn prim inconclusive, HTT promoter inh inconclusive
CCOC(=O)c1cc2c(=O)n3ccccc3nc2n(CC2CCCO2)c1=NC(=O)c1cc(C)cc(C)c1 (stereo not drawn)	S16 F2sN tox inconclusive, PMP22 txn prim 1.5µM, HTT promoter inh inconclusive
CC1=C(c2ccc(C(C)C)cc2)S(=O)(=O)N=C1N1CCC(C(=O)Nc2ccc(C)cc2)CC1	PMP22 txn prim inconclusive, pS6 MEF inh inconclusive
Cc1ccc(C)c(N2CCN(C(=O)C3CCN(c4nc(-c5ccc(C(C)C)cc5)no4)CC3)CC2)c1	HTT promoter inh 0.11µM
Cc1ccc(C)c(CN2C(=O)C(=O)c3ccccc32)c1	S16 F2sN tox inconclusive, PMP22 txn prim inconclusive, pS6 MEF inh 2.9µM
Cn1nnnc1SCCCNCc1ccccc1OCc1ccc(Cl)cc1	PMP22 txn prim inconclusive, pS6 MEF inh 13µM
CC(=O)c1[nH]c(C)c(C(=O)NCCc2ccc(C)cc2)c1C	none
CNC(=O)[C@H](CC1=CN=C2C=CCC=C12)NC(=O)[C@@H](CC(=O)NO)CC(C)C	HTT promoter inh inconclusive (no result: S16 F2sN tox, PMP22 txn prim, pS6 MEF inh)
Cc1ccc(NCc2cc3cc4c(cc3n(CC(=O)Nc3ccc(F)cc3F)c2=O)OCCO4)cc1	PMP22 txn prim inconclusive, pS6 MEF inh inconclusive
Cn1c(-c2ccc(S(=O)(=O)N3CCCC3)cc2)csc1=Nc1ccc(Cl)c(Cl)c1	S16 F2sN tox inconclusive, PMP22 txn prim inconclusive, HTT promoter inh 5µM
Cn1nnnc1SCCCNCc1ccccc1OCc1ccc(F)cc1	S16 F2sN tox inconclusive, PMP22 txn prim inconclusive, pS6 MEF inh inconclusive
COc1cc(Nc2nc3ccccc3nc2NS(=O)(=O)c2ccc(NC(=O)c3ccc(C)c(OC)c3)cc2)cc(OC)c1	HTT promoter inh inconclusive (no result: S16 F2sN tox, PMP22 txn prim, pS6 MEF inh)
NC(=O)c1cccc2cn(-c3ccc([C@@H]4CCCNC4)cc3)nc12	none (no result: S16 F2sN tox, PMP22 txn prim, pS6 MEF inh)
Cc1ccc(-c2cn(-c3ccc(Cl)cc3)c(S(=O)(=O)CC(=O)Nc3ccccc3)n2)cc1	PMP22 txn prim inconclusive, HTT-AS act inconclusive
Cc1ccc(NCc2cc3cc4c(cc3n(CC(=O)Nc3ccc(C)cc3)c2=O)OCCO4)cc1	S16 F2sN tox inconclusive, PMP22 txn prim inconclusive, pS6 MEF inh 4.65µM
OCCN(CCO)c1ncnc2c1cnn2-c1ccc(F)cc1	HTT-AS act 7.94µM
COc1ccc(N(Cc2ccccc2)C(=O)c2nc(SC)ncc2Cl)cc1	S16 F2sN tox inconclusive, PMP22 txn prim inconclusive, HTT promoter inh 20µM
CCCCOC(=O)c1ccc(NC(=O)c2sc3nc(C)cc(C)c3c2N)cc1	HTT promoter inh inconclusive, pS6 MEF inh 10µM
CNC1CCC(N(Cc2cccc(-c3ccncc3)c2)C(=O)c2sc3c(F)ccc(F)c3c2Cl)CC1 (stereo not drawn)	none (no result: S16 F2sN tox, PMP22 txn prim, pS6 MEF inh)
CCOc1c(CC2C(=O)Nc3ccc(Br)cc32)cccc1OC (stereo not drawn)	PMP22 txn prim inconclusive, HTT promoter inh inconclusive
Cc1nn(-c2ccc(F)cc2)c(-n2cccc2)c1C(=O)N1CCN(c2ccc(F)cc2)CC1	HTT promoter inh 28µM
COc1cc2cc(CNc3ccccc3)c(=O)n(CC(=O)Nc3cc(C)cc(C)c3)c2cc1OC	S16 F2sN tox inconclusive, PMP22 txn prim inconclusive
Cc1c(C(=O)Nc2ccc(N3C[C@@H](C)O[C@@H](C)C3)nc2)cccc1-c1ccc(OC(F)(F)F)cc1	none (no result: S16 F2sN tox, PMP22 txn prim, pS6 MEF inh)
COc1ccc(NC(=O)CCc2c(C)nc3cc(-c4cccc(F)c4)nn3c2C)cc1Cl	HTT promoter inh 2.24µM
CCOc1ccccc1CC1C(=O)Nc2ccc(Br)cc21 (stereo not drawn)	S16 F2sN tox inconclusive, PMP22 txn prim inconclusive, HTT promoter inh 18µM, pS6 MEF inh inconclusive
Cc1cc(Br)cc(C)c1NC(=O)c1cnc2ccccn2c1=O	S16 F2sN tox inconclusive, HTT-AS act 28µM
COc1cc(C(=O)NC(c2ccccc2Cl)c2cc(Cl)c3cccnc3c2O)cc(OC)c1OC (stereo not drawn)	S16 F2sN tox inconclusive, PMP22 txn prim 4.39µM, HTT promoter inh inconclusive
COc1ccc(NC(=O)CSc2nc3ccccc3nc2N2CCCCC2)cc1	none
Cc1ccc(C(=O)Nc2c(C)nc3ccccn3c2=O)cc1C	HTT-AS act inconclusive
Cc1cccc(C)c1Nc1c(-c2ccsc2)nc2ccc(Cl)cn12	none
COc1ccc(-c2nn(C)c3sc(C(=O)Nc4cccc(F)c4)cc23)cc1OC	S16 F2sN tox 14µM, PMP22 txn prim inconclusive, HTT promoter inh inconclusive, pS6 MEF inh inconclusive
Cc1ccc2c(c1)C(=O)C(=O)N2Cc1ccc(OC(C)C)cc1	S16 F2sN tox inconclusive, PMP22 txn prim 2.3µM, HTT promoter inh inconclusive, pS6 MEF inh inconclusive
Cc1ccc(-n2cc(-c3ccccc3)nc2S(=O)(=O)CC(=O)Nc2ccc(F)cc2)cc1	PMP22 txn prim inconclusive, HTT-AS act 3.2µM
COCCNC(=O)C1CCN(C(=O)c2cc3sccc3n2Cc2ccc(Cl)cc2)CC1	S16 F2sN tox inconclusive, PMP22 txn prim 10µM, HTT promoter inh inconclusive
CCS(=O)(=O)c1ncc(Cl)c(C(=O)N(Cc2ccccc2)c2ccc(OC)cc2)n1	S16 F2sN tox 4.47µM, PMP22 txn prim 2.24µM, HTT promoter inh 15.8µM, pS6 MEF inh 2.61µM
Cc1sccc1Br	none (no result: S16 F2sN tox, PMP22 txn prim, pS6 MEF inh)
CCSc1ncc(Cl)c(C(=O)N(Cc2ccccc2)Cc2ccco2)n1	PMP22 txn prim inconclusive
Cc1ccc(-c2c3c(=O)n(C)c(=O)n(C)c3c3c(-c4cccc(C)c4)nc4ccccc4n23)cc1	none
CCN1CCN(CC(=O)Nc2ccc(-c3cccc4c(=O)cc(N5CCOCC5)oc34)c3sc4ccccc4c23)CC1	none (no result: S16 F2sN tox, PMP22 txn prim, pS6 MEF inh)
CCCSc1ncc(Cl)c(C(=O)NCc2ccc(OC)cc2)n1	PMP22 txn prim inconclusive
CCCS(=O)(=O)c1ncc(Cl)c(C(=O)N(Cc2ccccc2)Cc2ccco2)n1	S16 F2sN tox 2.24µM, PMP22 txn prim 6.45µM, HTT promoter inh inconclusive, pS6 MEF inh 16.5µM
Oc1c(I)cc(Cl)c2cccnc12	none (no result: S16 F2sN tox, PMP22 txn prim, pS6 MEF inh)
O=c1[nH]c(=O)n([C@H]2C[C@@H](O)[C@@H](CO)O2)cc1C(F)(F)F	none (no result: S16 F2sN tox, PMP22 txn prim, pS6 MEF inh)
